Test results published in PubChem BioAssay (Tox21).
“And” between values parts separate entries of the source, which are not always exact repeats. Identical values can stand only once. Records with an inconclusive call do not appear. Some structures have more than one record in an assay (separate samples or runs), and their calls can disagree. Unmarked numbers belong to inactive results. The source made the active and inactive calls. The call rests on the fitted dose curve; in most records, active means well fitted cell-killing curve with a large enough effect in the repeat runs; inconclusive means weak or mixed curves, or effect the other way; inactive means flat fitted curve, though single readings scatter.

Assay: qHTS RealTime-Glo MT Cell Viability Assay in HEK293 cells - 40 hour (AID 1224874); further: nearly all actives have a fitted effect of over 50% in size
Conditions: RealTime-Glo luminescence; max response: stronger effect = lower value
Text: U.S. Tox21 Program National Center for Advancing Translational Sciences [NCATS] NIH Chemical Genomics Center [NCGC] U.S. Environmental Protection Agency [EPA] National Institutes of Environmental Health Sciences [NIEHS] National Toxicology Program [NTP] U.S. Food and Drug Administration [FDA] Tox21 Assay Overview: Measure of cell viability is critical in the cell-base assay. Analysis of cell viability is necessary for the characterization of cell responses to cytotoxic drugs and environmental stress. A RealTime-Glo MT Cell Viability Assay to monitor cell viability in real time of continues cell culture during 40 hours of compound treatment was used to screen Tox21 10K library compounds in Hek293 cells. The RealTime-Glo MT Cell Viability Assay is a nonlytic, homogeneous, bioluminescent method to measure cell viability in real time using a simple, plate-based method. The assay involves adding NanoLuc luciferase and a cell-permeant prosubstrate to cells in culture. Viable cells reduce the proprietary prosubstrate to generate a substrate for NanoLuc luciferase. This substrate diffuses from cells into the surrounding culture medium, where it is rapidly used by the NanoLuc Enzyme to produce a luminescent signal. The signal correlates with the number of viable cells, making the assay well suited for cytotoxicity studies.
Tox21 Assay Protocol Summary: The mixture of Hek293 cell suspension and reagents were dispensed at 600cells/6 ul/well in 1536-well tissue culture treated black solid bottom plates using a Multidrop dispenser. After the assay plates were incubated at a 37 C/5% CO2 incubator for 5 hours, 23 nL of compounds dissolved in DMSO, positive and negative controls was transferred to the assay plate by a pintool work station. The plates were incubated at 37 C for 40 hours. The luminescence intensity were measured at 0h, 8h, 16h, 24h, 32h and 40h time points using ViewLux plate reader during compound treatment.
On the % scale 0 is the no-effect control and ±100 the full control effect; potency means the concentration at half of the fitted maximal effect.

Question: With `O=C1C(Cl)=C(Cl)C(=O)c2ccccc21` as the molecule, how does the Potency read?
Answer: Its Potency is 5.51 µM (active) and 6.92 µM (active).

Question: With `CCCCCCCC[N+](C)(CCCCCCCC)CCCCCCCC` as the molecule, how does the Potency read?
Answer: Its Potency is 173 nM (active) and 138 nM (active) and 1.1 µM (active).

Question: For `C[C@]12CC[C@H]3[C@@H](CCC4=CC(=O)CC[C@@H]43)[C@@H]1CC[C@@H]2O`, which max response is on record?
Answer: The max response was -22.5%.

Question: With `CCOP(=O)(O)OCC` (tested in a mixture with another compound) as the molecule, how does the Potency read?
Answer: Its Potency is 2.43 µM (active).

Question: And the max response?
Answer: The max response was 4.04%.

Question: Which max response does the source give for `CCC1(c2ccc(N)cc2)CCC(=O)NC1=O` (stereo not given) here?
Answer: The max response was 6.38%.

Question: Which max response does the source give for `CC(C)=CC1C(C(=O)OCc2cccc(Oc3ccccc3)c2)C1(C)C` (stereo not given) here?
Answer: Its max response is -1.31% and -6.07%.

Question: With `CCC[CH2][Sn]([Cl])([Cl])[CH2]CCC` as the molecule, how does the Potency read?
Answer: Its Potency is 88.2 nM (active) and 110 nM (active).

Question: Which results are given for `Cc1ccc(N=CN(C)C=Nc2ccc(C)cc2C)c(C)c1`?
Answer: max response: -1.79%; Potency: 43.8 µM (active) and 43.6 µM (active)

Question: Which max response does the source give for `CC1CC(=O)O1` (stereo not given) here?
Answer: Its max response is 4.47% and -6.16%.

Question: Which max response does the source give for `COP(=S)(OC)Oc1ccc(S(=O)(=O)N(C)C)cc1` here?
Answer: The max response was -18.5% and -16.7%.

Question: For `Clc1cccc(Cl)c1`, which max response is on record?
Answer: Its max response is 0.4% and 0.365%.

Question: For `CC[n+]1c(-c2ccccc2)c2cc(N)ccc2c2ccc(N)cc21`, which Potency is on record?
Answer: The Potency was 3.45 µM (active) and 2.13 µM (active).

Question: With `CCN(CC)C(=O)C(C)Oc1cccc2ccccc12` (stereo not given) as the molecule, how does the max response read?
Answer: The max response was -27.1% and -29.7%.

Question: For `Nc1ccc2ccccc2c1`, which max response is on record?
Answer: Its max response is 5%.

Question: Which max response does the source give for `O=NN(c1ccccc1)c1ccccc1` here?
Answer: The max response was 1.85% and 24%.

Question: For `CC(C)(c1ccccc1)c1ccc(O)cc1`, which Potency is on record?
Answer: The Potency was 43.3 µM (active) and 27.5 µM (active).

Question: With `ClCC(Cl)CCl` as the molecule, how does the max response read?
Answer: The max response was 3.83% and -1.84%.

Question: Which Potency does the source give for `CCCCCCCCCC(CC)c1ccc(S(=O)(=O)O)cc1` (stereo not given) here?
Answer: Its Potency is 44.1 µM (active).

Question: What about the max response of the same molecule?
Answer: Its max response is -25.5% and -23.7% and -24.7%.

Question: Which max response does the source give for `Brc1ccc(Br)cc1` here?
Answer: The max response was 1.04% and 3.61%.

Question: With `N#Cc1cccnc1` as the molecule, how does the max response read?
Answer: The max response was -3.64% and -3.39%.

Question: Which Potency does the source give for `OC(c1ccc(Cl)cc1)(c1cncnc1)c1ccccc1Cl` (stereo not given) here?
Answer: The Potency was 5.59 µM (active) and 27.5 µM (active).

Question: For `CNC(=O)Oc1cccc2c1OC(C)(C)C2`, which max response is on record?
Answer: Its max response is -0.656% and 0.539%.

Question: For `C[N+](C)(C)CC(=O)[O-]`, which max response is on record?
Answer: The max response was 3.4% and 10.8%.

Question: For `NN=C(N)N`, which max response is on record?
Answer: The max response was -2.73% and -1.15%.

Question: Which max response does the source give for `COP(=S)(OC)Oc1ccc(Sc2ccc(OP(=S)(OC)OC)cc2)cc1` here?
Answer: The max response was 5.12%.

Question: For `CS(=O)(=O)NC(=O)c1cc(Oc2ccc(C(F)(F)F)cc2Cl)ccc1[N+](=O)[O-]`, which max response is on record?
Answer: The max response was 9.57% and 9.32%.

Question: With `Clc1ccccc1-c1nnc(-c2ccccc2Cl)nn1` as the molecule, how does the max response read?
Answer: Its max response is -1.79% and -6.1%.

Question: With `CCOP(=S)(OCC)SCn1c(=O)oc2cc(Cl)ccc21` as the molecule, how does the Potency read?
Answer: The Potency was 29.5 µM (active).

Question: For `CC(C)(c1ccccc1)c1ccc(O)c(C(C)(C)c2ccccc2)c1`, which Potency is on record?
Answer: The Potency was 17.2 µM (active) and 43.6 µM (active).

Question: Which max response does the source give for `ClC(Cl)(Cl)Br` here?
Answer: The max response was -0.387% and 6.81%.

Question: For `N#CC(c1ccccc1)c1ccccc1`, which max response is on record?
Answer: Its max response is -11%.

Question: With `c1ccc(C2CO2)cc1` (stereo not given) as the molecule, how does the max response read?
Answer: The max response was -2.54% and -3.91%.

Question: For `[CH3][Sn]([Cl])([Cl])[Cl]`, which max response is on record?
Answer: The max response was 17% and 3.42%.

Question: Which max response does the source give for `COc1ccc(O)c(C(C)(C)C)c1` here?
Answer: The max response was -6.92% and 11.9%.

Question: With `CCC(=O)Nc1ccc(Cl)c(Cl)c1` as the molecule, how does the Potency read?
Answer: Its Potency is 22.3 µM (active) and 43.6 µM (active).

Question: For `ClCc1ccccn1`, which max response is on record?
Answer: Its max response is 0.166% and 14.2%.

Question: For `CCOP(=O)(OCC)OCC`, which max response is on record?
Answer: Its max response is 0.385% and 0.0295%.
